Experimental data from the supplement of paper PMC9177965.
Values joined by “and” are separate entries in the source; they are usually repeats but may differ in a detail not shown here. Equal entries are not always repeated.

The compounds below were run on HT29 sg-Ctrl (RNF43 wildtype) (assay: cell viability activity relative to DMSO (negative = inhibition); higher = more viable cells (less growth inhibition)). Settings: 5 µM; 96 h.
Procedure: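 Broad Repurposing Library primary screen at a single dose of 5 uM. HT29 sg-Ctrl and HT29 RNF43 G659fs CRISPR-edited isogenic cells were seeded at 2500 cells/well in 384-well plates in duplicate and treated for 96 h. Viability was read by CellTiter-Glo and reported as % activity relative to DMSO, with MG132 as the positive control (negative = growth inhibition).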

Structure (SMILES)	cell viability activity
COc1cccc2c1C(=O)c1c(O)c3c(c(O)c1C2=O)C[C@@](O)(C(=O)CO)C[C@@H]3O[C@H]1C[C@H](N2CCO[C@H](OC)C2)[C@H](O)[C@H](C)O1	-95.3%
C/C=C(\C)C(=O)N[C@@H](c1ccccc1)[C@@H](O)C(=O)O[C@H]1C[C@@]2(O)[C@@H](OC(=O)c3ccccc3)[C@@H]3[C@]4(OC(C)=O)CO[C@@H]4C[C@H](O)[C@@]3(C)C(=O)[C@H](OC(C)=O)C(=C1C)C2(C)C	-69.3%
Cn1c(COP(=O)(NCCBr)NCCBr)cnc1[N+](=O)[O-]	-27.3%
C[C@@H]1O[C@@H](O[C@@H]2C=C3CC[C@@H]4[C@H](CC[C@]5(C)[C@@H](c6ccc(=O)oc6)CC[C@]45O)[C@@]3(C)CC2)[C@H](O)[C@H](O)[C@H]1O	-87.4%
O=C1/C(=C/c2ccccc2)C[C@@]2(O)C3Cc4ccc(O)c5c4[C@@]2(CCN3CC2CC2)[C@H]1O5	-66%
N#Cc1cn([C@@H]2O[C@H](CO)[C@@H](O)[C@H]2O)c2ncnc(N)c12	-89.9%
Fc1cc(F)c2c(c1)[C@H]1C=CC[C@H]1C(c1cccnc1)N2 (some centres undefined)	-92.9% and -73.9%
CC(C)(C)c1cc(C=C(C#N)C#N)cc(C(C)(C)C)c1O	-67.3%
CC(=O)O[C@H]1C[C@H](O[C@H]2[C@@H](O)C[C@H](O[C@H]3[C@@H](O)C[C@H](O[C@H]4CC[C@@]5(C)[C@H](CC[C@@H]6[C@@H]5C[C@@H](O)[C@]5(C)[C@@H](C7=CC(=O)OC7)CC[C@]65O)C4)O[C@@H]3C)O[C@@H]2C)O[C@H](C)[C@H]1O[C@@H]1O[C@H](CO)[C@@H](O)[C@H](O)[C@H]1O	-89.1%
CN(C)C(=S)SSC(=S)N(C)C	-69%
C=C1[C@@H](C)[C@H]2[C@H](Cc3ccccc3)NC(=O)[C@]23OC(=O)/C=C/[C@H](O)CCC[C@@H](C)C/C=C/[C@H]3[C@@H]1O	-36.1%
Oc1cc(Cl)ccc1Oc1ccc(Cl)cc1Cl	-92.8%
C[C@@H]1O[C@@H](O[C@H]2C[C@@H](O)[C@]3(CO)[C@H]4[C@H](O)C[C@]5(C)[C@@H](C6=CC(=O)OC6)CC[C@]5(O)[C@@H]4CC[C@]3(O)C2)[C@H](O)[C@H](O)[C@H]1O	-87.7% and -89.1%
CC[C@@H]1/C=C/C=C/C[C@H](C)[C@H](O)[C@](C)(O)C(=O)[C@H](C)[C@@H](O)[C@H](C)C(=O)[C@H](C)[C@@H](O)[C@H](C)/C=C/C(=O)O[C@H]2[C@@H](C)[C@@H](CC1)O[C@@]1(CC[C@@H](C)[C@@H](C[C@H](C)O)O1)[C@@H]2C	-42.2%
